Results taken from PubChem BioAssay AID488890 (Southern Research Specialized Biocontainment Screening …, 2010).
Out of some 320,000 compounds screened, about 1,300 (0.41%) were called active. Not shown: some 3% with an inconclusive outcome. No rule for the calls is given here. Not all results are given here. Entries with a potency or affinity are not part of this list.

Test: growth inhibition of non-replicating M. tuberculosis (AID 488890);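 also: plate controls were DMSO cells for no effect and high antibiotic wells for full effect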
Conditions: Mycobacterium tuberculosis non-replicating, at 25 µM, stronger effect = higher value
In the case of `Cc1nc(/N=C(\N)NC(=O)c2ccccc2)nc2ccccc12`, the inhibition is reported as -4.45%. In the case of `Cc1ccc2nc(N=C(N)N)nc(C)c2c1`, the inhibition is reported as 30.9%. In the case of `Cc1ccc2nc(/N=C(\N)NC(=O)N3c4ccccc4Sc4ccccc43)nc(C)c2c1`, the inhibition is reported as 10.2%. `Cc1cc2nc(/N=C(\N)NC(=O)N3c4ccccc4Sc4ccccc43)nc(C)c2cc1C` gave an inhibition of -20.4%. `Cc1ccccc1Cn1cc(S(=O)(=O)c2ccc(C(C)C)cc2)c(=O)c2cc3c(cc21)OCO3` gave an inhibition of 11.4%. For `Cc1ccc(S(=O)(=O)NC(CCc2ccccc2)CC(=O)C(C)(C)C)cc1` (centres undefined), the inhibition was 0.24%. Molecule `CCOC(=O)CN1C2=NCCCN2c2ccccc21` has an inhibition of 15.4%. For `O=C(Cc1ccc(Cl)cc1)Nc1cccnc1`, the inhibition was 30.9%. `O=C(O)c1ccc(Nc2cc(Cl)c3nonc3c2[N+](=O)[O-])cc1` showed an inhibition of 76%. `O=C(O)c1ccccc1Nc1cc(Cl)c2nonc2c1[N+](=O)[O-]` showed an inhibition of 71.1%. In the case of `CC(NC(=O)c1cc(S(=O)(=O)N2CCOCC2)ccc1N1CCCC1)c1ccc(Cl)c(Cl)c1` (centres undefined), the inhibition is reported as 4.97%. `Cc1cccc(Cn2c(N3CCN(C)CC3)nc3c2c(=O)n(C)c(=O)n3C)c1` gave an inhibition of -18%. `CCOC(=O)c1c(NC(=O)COC(=O)c2nccnc2N)sc2c1CCC2` gave an inhibition of 26.4%. In the case of `CCOC(=O)c1c(NC(=O)COC(=O)c2ccccn2)sc(C)c1C`, the inhibition is reported as 37%. With `Cc1ccc(CN2C(=O)CSC2c2ccccc2F)cc1` (centres undefined) the inhibition was 10.3%. Work on `CCCCCCn1c(COc2ccccc2F)nnc1SCC(=O)c1c(N)n(C)c(=O)n(C)c1=O` yielded an inhibition of -10.3%. In the case of `CC1=CS(=O)(=O)CC1Sc1nc(C)n[nH]1` (centres undefined), the inhibition is reported as -1.03%. Molecule `Cc1ccc(O)c(C(=O)c2cnc3c(c2)c(=O)n(C)c(=O)n3C)c1` has an inhibition of -3.64%. `O=C(Cn1ccc2cc(S(=O)(=O)N3CCCC3)ccc21)NCc1ccco1` gave an inhibition of 21.9%. Work on `CN1C(=O)N(C)c2ccc(Br)c3cccc1c23` yielded an inhibition of 6.26%. `CN1C(=O)N(C)c2cccc3cccc1c23` showed an inhibition of 0.15%. Molecule `OCC1(Cc2ccccc2)CCN(Cc2cnc(-c3cccc4ccccc34)nc2)CC1` has an inhibition of 4.25%. In the case of `CCC(C)NC(=O)Cn1c(=O)sc2ccccc21` (centres undefined), the inhibition is reported as 1.3%. Work on `Cc1ccc2cccc(OCC(=O)Nc3cccc(S(=O)(=O)N4CCCC4)c3)c2n1` yielded an inhibition of 4.51%. For `O=C(CSc1nc2ccccc2nc1N1CCOCC1)Nc1ccccc1F`, the inhibition was 6.49%. `CCN(CC(=O)Nc1ccc(NC(C)=O)cc1)C(=O)c1cc(CN2C(=O)c3ccccc3C2=O)ccc1OC` gave an inhibition of -15%. With `Cc1c(Cl)cccc1NC(=S)N(C)CCC#N` the inhibition was -8.13%. In the case of `COc1ccc(C(=O)C2CCCN(Cc3ccccn3)C2)c(OC)c1` (centres undefined), the inhibition is reported as 21.8%. `COc1cccc(C(=O)C2CCCN(Cc3cccc(C)n3)C2)c1` (centres undefined) showed an inhibition of 37.8%. In the case of `COc1cccc(C(=O)C2CCCN(Cc3ccccn3)C2)c1` (centres undefined), the inhibition is reported as 23%. Work on `COc1ccc(C(=O)C2CCCN(Cc3cccc(C)n3)C2)c(OC)c1` (centres undefined) yielded an inhibition of 19.9%. For `CCOc1ccccc1N1CCN(C(=O)c2cc[n+]([O-])cc2)CC1`, the inhibition was 15.7%. For `CC(=O)Nc1ccc(S(=O)(=O)NCCc2csc(C)n2)cc1`, the inhibition was -0.23%. `Cc1ccccc1OCCCC(=O)NCc1ccco1` gave an inhibition of 15.7%. Work on `O=C(Nc1nc2ccccc2[nH]1)c1cc2ccccc2o1` yielded an inhibition of 34.8%. `C/C(=N\Nc1nc2ccccc2[nH]1)c1ccccn1` gave an inhibition of 78.5%. With `CCOc1ncccc1C(=O)OCc1ccc([N+](=O)[O-])cc1` the inhibition was 57.5%. In the case of `CCn1c(N2CCN(C(=S)NC)CC2)nc2ccccc21`, the inhibition is reported as -6.07%. `CC(C1CC1)N(Cc1ccccc1)C(=S)Nc1cccc(C(F)(F)F)c1` (centres undefined) gave an inhibition of 66.8%. `COc1ccc(C2=Nc3cc(C)ccc3OC2)cc1` gave an inhibition of 23.2%. Work on `Clc1ccc(C2=Nc3cc(Cl)ccc3OC2)cc1` yielded an inhibition of 15.6%. `Cc1ccc2c(c1)N=C(c1ccc(Cl)cc1)CO2` showed an inhibition of 29%. `Cc1ccc2c(c1)N=C(c1ccc(F)cc1)CO2` gave an inhibition of 30.4%. Work on `Cc1cc(=O)[nH]c(SCC(=O)N2CCC(Cc3ccccc3)CC2)n1` yielded an inhibition of 0.43%. `CCN(C(=O)c1cc2cc3ccc(C)cc3nc2o1)c1ccc(OC)cc1` showed an inhibition of 75.9%. In the case of `CS(=O)(=O)N1CCC(C(=O)N2CCN(c3ccc(F)cc3)CC2)CC1`, the inhibition is reported as -0.02%. `O=C(NCC(=O)N1CCc2ccccc2C1)c1ccc(Cl)cc1Cl` gave an inhibition of 7.88%. `O=C(c1cc([N+](=O)[O-])ccc1N1CCCCC1)N1CCc2ccccc21` showed an inhibition of 21%. `O=C(c1cc([N+](=O)[O-])ccc1Cl)N1CCc2ccccc21` showed an inhibition of 43%. `C/C(CC(=O)Nc1ccc(Cl)cc1Cl)=N\NC(=O)c1ccco1` showed an inhibition of 62.2%. For `Cc1c2ccccc2nc2c(F)c(NC(C)C)c(F)c(F)c12`, the inhibition was 25.6%. Work on `Cc1c2ccccc2nc2c(F)c(N(C)C)c(F)c(F)c12` yielded an inhibition of 67.8%. For `CCCn1c(NC(=O)c2cccc(S(=O)(=O)N3CCCC3)c2)nc2ccccc21`, the inhibition was 12.3%. Molecule `Cc1[nH]n(S(=O)(=O)c2ccccc2)c(=O)c1N=Nc1cccc(Cl)c1` has an inhibition of 70.6%. `Cc1[nH][nH]c(=O)c1N=Nc1ccccc1Cl` showed an inhibition of 2.18%. Work on `C#CCOCCOCCOCCNc1nc(N2CCN(C(=O)[C@H](CCC(=O)O)n3cc([C@@H](N)[C@H](C)CC)nn3)CC2)nc(N2CCN(C(=O)[C@H](CCCCN)n3cc([C@@H](N)CC(N)=O)nn3)CC2)n1` yielded an inhibition of -0.95%. `Cc1cccc2c(=O)c(Br)c(C)n(Cc3ccccc3)c12` gave an inhibition of -19.5%. `CCOC(=O)Cn1c(=O)cc(C)c2cccc(C)c21` showed an inhibition of 78.8%. For `CC(NC(=S)NC(=O)c1ccccc1)c1ccccc1` (centres undefined), the inhibition was 38.7%. `COc1ccc(OC)c(C2Nc3ccccc3NC3=C2C(=O)CC(C)(C)C3)c1` (centres undefined) gave an inhibition of 3.61%. For `Cc1ccc(C)c(NC(=O)CN(C)C(=O)C2=NNC(=O)CC2)c1`, the inhibition was 10.7%. For `NS(=O)(=O)c1ccc(NC(=O)COC(=O)c2cc(Cl)ccc2[N+](=O)[O-])cc1`, the inhibition was 16.2%. In the case of `CC(C)(C)NC(=O)COC(=O)c1cc(Cl)ccc1[N+](=O)[O-]`, the inhibition is reported as 70.2%. Molecule `O=C(C1=C(O)C(=O)N(CCCn2ccnc2)C1c1ccc(F)cc1)c1ccco1` (centres undefined) has an inhibition of 1.68%. Work on `CC(C)(C)NS(=O)(=O)c1ccc(NC(=O)C2CC(=O)N(CCc3ccc(F)cc3)C2)cc1` (centres undefined) yielded an inhibition of 6.94%. `COc1ccc(CCN2CC(C(=O)NCC3(O)CCCCC3)CCC2=O)cc1` (centres undefined) gave an inhibition of -4.96%. With `Cc1cc(N2CCOCC2)nc(NCc2ccccc2)n1` the inhibition was 15.7%. Molecule `Cc1cc(N2CCN(c3ccccc3)CC2)nc(NCc2ccccc2)n1` has an inhibition of 36.7%. `Cc1cc(Nc2ccccc2)nc(NCc2ccccc2)n1` showed an inhibition of 69.7%. For `Cc1cc(OC2CCCCC2)nc(NCc2ccccc2)n1`, the inhibition was 29.8%. In the case of `Cc1ccc(SCCC(=O)OCC(=O)Nc2ccc(C(N)=O)cc2)cc1`, the inhibition is reported as -4.28%. Molecule `COc1cc(S(=O)(=O)Nc2ccncc2)ccc1F` has an inhibition of -1.45%. Work on `COc1cccc(Nc2nc3cc(OC)ccc3cc2C#N)c1` yielded an inhibition of 2.07%. `O=C(Nc1nn[nH]n1)c1cc(-c2ccc(Cl)c(Cl)c2Cl)nc2ccccc12` showed an inhibition of 28.1%. `Cc1cc2[nH]c(=O)c(=O)[nH]c2cc1S(=O)(=O)N(C)C1CCCCC1` showed an inhibition of 13.6%. For `O=C(O)CN1C(=O)CSC1=S`, the inhibition was -1.21%. `CC(C)OC(=O)CCCN1C(=O)c2ccc(N)cc2C1=O` showed an inhibition of -10.2%. For `COC(=O)C1=C(C)NC(C)=C(C(=O)OC)C1C(=O)OC1CCCCC1=O` (centres undefined), the inhibition was -9.56%. In the case of `CCOC(=O)C1CCN(CC(=O)Nc2c(C(=O)OC)[nH]c3cccc(C)c23)CC1`, the inhibition is reported as 2.06%. For `CC(=O)NCC(=O)OCC(=O)N1c2ccccc2Sc2ccccc21`, the inhibition was 15.6%. `CCOC(=O)N1c2ccccc2Sc2ccccc21` gave an inhibition of 11.9%. `COc1cccc(CN(C)C(=O)Cc2c[nH]c3ccccc23)c1OC` gave an inhibition of 5.31%. Molecule `CCOC(=O)C1=C(COC(=O)c2ccc(C)s2)NC(=O)NC1C` (centres undefined) has an inhibition of 11.3%. `CCS(=O)(=O)N1N=C(c2cccc(NS(C)(=O)=O)c2)CC1c1ccccc1` (centres undefined) showed an inhibition of 36.4%. In the case of `Cc1nn(-c2nc3ccccc3s2)c(N)c1-c1ccc(Cl)cc1`, the inhibition is reported as -4.69%. `Cc1nn(-c2nc3ccccc3[nH]2)c(=O)c2ccccc12` showed an inhibition of 34%. For `Cc1cc(C(=O)COC(=O)COc2ccc(C#N)cc2)c(C)n1C1CC1`, the inhibition was 47%. `CCC(=O)c1ccc(OCC(=O)OCC(=O)c2cc(C)n(CC3CCCO3)c2C)cc1` (centres undefined) gave an inhibition of 70.2%. Work on `CC(C)c1ccc(NC(=O)C2CCCN2S(=O)(=O)c2ccccc2F)cc1` (centres undefined) yielded an inhibition of -6.6%. `CC1=Nc2ccccc2/C1=C/c1c(O)[nH]c(=O)[nH]c1=O` gave an inhibition of 1.63%. For `O=c1[nH]c(O)c(C=Nc2ccc(F)c(Cl)c2)c(=O)[nH]1`, the inhibition was 4.76%. In the case of `O=C(Nc1cccc(Cl)c1)c1nc[nH]c1C(=O)NCc1ccccc1`, the inhibition is reported as 78.3%. `CCOCC(=O)N1CCC(Cc2ccccc2)CC1` showed an inhibition of 47.1%. `CCCNC(=O)N1CCC(Cc2ccccc2)CC1` gave an inhibition of 67.7%. For `Cc1cc(C(=O)N2CCC(Cc3ccccc3)CC2)c(C)o1`, the inhibition was 15.3%. With `O=C(c1cccs1)N1CCC(Cc2ccccc2)CC1` the inhibition was 11.9%. Molecule `O=C(O)CCCC(=O)N1CCN(c2ncccn2)CC1` has an inhibition of -16.3%. `COc1ccc(-n2cc(C(=O)c3cc4ccccc4oc3=O)c(C(C)=O)n2)cc1` showed an inhibition of 19.3%. Work on `COc1ccc(CCNC(=O)c2cccc(S(=O)(=O)N3CCOCC3)c2)cc1OC` yielded an inhibition of 16%. Molecule `O=C(Cc1ccc(Cl)c(Cl)c1)OCC(=O)c1ccc[nH]1` has an inhibition of 70.6%. Molecule `O=C(Cc1ccc(Br)cc1)OCC(=O)c1ccc[nH]1` has an inhibition of 79.4%. `O=C(COC(=O)c1ccc[nH]c1=O)c1ccc(Cl)s1` showed an inhibition of 21.8%. With `O=C(COC(=O)c1nc(Cl)ccc1Cl)c1ccc[nH]1` the inhibition was 4.28%. `CC(=O)N1c2ccc(S(=O)(=O)NCC3CCC(C(=O)NCc4ccccc4)CC3)cc2CC1C` (centres undefined) gave an inhibition of 14.7%. With `COc1ccc(CC2C(=O)N(C)C(=O)N(C)C2=O)c(OC)c1` the inhibition was -3.03%. In the case of `O=C/C(=C\Nc1ccc(Cl)cn1)c1nc2cc(Cl)ccc2o1`, the inhibition is reported as 58.2%. With `COc1ccc(-c2cc3ccc(OCC(C)=O)cc3oc2=O)cc1` the inhibition was 15.4%. Molecule `COc1ccc(-c2cc3ccc(OC(C)C(=O)O)cc3oc2=O)cc1` (centres undefined) has an inhibition of -4.62%. With `COc1ccc(-c2cc(=O)oc3cc(OCC(C)=O)ccc23)cc1` the inhibition was 36.8%. For `COc1ccc(-c2cc3ccc(OCC(N)=O)cc3oc2=O)cc1OC`, the inhibition was 17.8%. `CC(Oc1ccc2cc(-c3ccccc3)c(=O)oc2c1)C(=O)NCC1CCC(C(=O)O)CC1` (centres undefined) gave an inhibition of 4.91%. In the case of `COc1ccc(-c2cc(=O)oc3cc(OCC(=O)N(C)C)ccc23)cc1`, the inhibition is reported as -18.8%. Molecule `COC(=O)C(C)Oc1ccc2c(-c3cccc([N+](=O)[O-])c3)cc(=O)oc2c1` (centres undefined) has an inhibition of 67.4%. `CC(=O)COc1ccc2c(-c3cccc([N+](=O)[O-])c3)cc(=O)oc2c1` showed an inhibition of -17.4%.
